# Screening results as filed in PubChem.
# Sampled rows, rich in hits. Any-hit rate of the full collection: about 12%.
# PostGolgi yeast – growth inhibition of a yeast mutant, post-Golgi transport screen | inhibition, % at 10 µM | actives 0.9% (n = 98,000) | post-Golgi transport phenotypic cell assay;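 further: yeast cells grown in 1536-well plates; yeast grown about 18 h at 30C before absorbance read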
# Cav3 T inh – inhibitors of human Cav3.2 T-type calcium channel; actives 4% (n = 100,000); O95180; Cav3.2-expressing cells, Fluo-4 calcium fluorescence FDSS; hits give low values; B-score at 10 µM;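 active means single-dose well whose peak fluorescence ratio is a statistical outlier from its plate by either plate-standardised score or position-corrected B-score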
# PostGolgi ctrl – inhibits growth of the yeast control strain; actives 5% (n = 98,000); inhibition, % at 10 µM; efflux-deficient yeast background strain, growth absorbance A615, 16 h
# D1 mod – allosterically modulates the human D1 dopamine receptor | HEK293 D1, CRE-luciferase, dopamine EC30 potentiation; actives deviate in either direction | AID 641 | B-score at 10 µM | actives 5.9% (n = 58,000) | P21728;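 active means luminescence count or its row- and column-corrected plate score outside the 99.7% band of the plate's sample wells, on either side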
# PLAP act – activates human placental alkaline phosphatase; P05187; purified PLAP enzyme, luminescent substrate read-out; hits give high values; activation fold at 20 µM; actives 1.2% (n = 96,000); AID 696; in the data active means activation fold above about 2
# Target sequence (P05187 whole entry, looked up): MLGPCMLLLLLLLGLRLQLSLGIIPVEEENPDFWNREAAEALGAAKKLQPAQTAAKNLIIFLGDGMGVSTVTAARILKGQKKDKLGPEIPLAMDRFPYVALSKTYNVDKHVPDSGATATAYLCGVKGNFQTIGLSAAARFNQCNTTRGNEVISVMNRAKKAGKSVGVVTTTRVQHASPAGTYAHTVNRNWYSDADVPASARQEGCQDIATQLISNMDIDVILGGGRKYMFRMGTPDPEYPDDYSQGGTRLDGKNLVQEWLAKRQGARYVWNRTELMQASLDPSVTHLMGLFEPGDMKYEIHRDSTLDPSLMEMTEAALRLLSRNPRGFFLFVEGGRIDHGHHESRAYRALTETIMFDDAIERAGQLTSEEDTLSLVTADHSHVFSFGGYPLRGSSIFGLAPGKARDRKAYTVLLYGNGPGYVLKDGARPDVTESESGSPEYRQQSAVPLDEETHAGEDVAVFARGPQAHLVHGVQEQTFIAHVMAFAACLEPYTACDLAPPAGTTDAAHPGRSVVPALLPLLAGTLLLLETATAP
# hDAT+cocaine – changed human dopamine transporter uptake under cocaine IC80; B-score at 10 µM; actives 1.3% (n = 110,000); LLC-PK1 hDAT cells, [14C]-dopamine uptake with cocaine IC80; actives deviate in either direction; AID 449768;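 active means Z score or B-score, a plate-position-corrected score, falls beyond the plate's 99.7% confidence bounds, in either direction; inactive means both scores lie inside the 99.7% bounds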
# A number is an active result; n = inactive; x = no result given. Unless noted, no stated cut-off is given here; in the data, active means inhibition above about 30%; inactive means the rest.
SMILES,PostGolgi yeast,Cav3 T inh,PostGolgi ctrl,D1 mod,PLAP act,hDAT+cocaine
S=C(NCCSCc1ccc(Cl)cc1)Nc1ccccc1,n,x,n,x,n,x
O=C(Nc1ccc(Cl)cc1)N1CCCC1,n,n,n,n,n,n
COc1ccc2nc(NC(=O)c3cccc(OCc4c(C)noc4C)c3)sc2c1,n,x,33,n,n,x
Nc1cc(-c2ccccc2)nn1S(=O)(=O)c1ccc(F)cc1,n,-7.2,n,x,n,n
Oc1ccccc1NCC(O)Cn1ccc2ccccc21 (stereo not drawn),n,n,37,n,n,n
FC(F)(F)c1cccc(Sc2cc(C(F)(F)F)nc(-c3ccccn3)n2)c1,n,n,42,x,n,n
CCc1cc2cccc(C)c2nc1SCC(=O)NNC(=O)c1ccco1,n,n,38,x,n,n
S=C(NCCSCc1ccccc1Cl)Nc1ccccc1,n,-6.4,n,x,x,n
COc1ccc(N(C(=O)c2ccco2)C(C(=O)NC2CCCC2)c2ccc(N(C)C)cc2)cc1 (stereo not drawn),n,-3.51,n,x,n,n
NNS(=O)(=O)c1ccc(Cc2ncc(C(F)(F)F)cc2Cl)s1,n,n,n,x,n,n
CCN1CCN(c2ccc(NC(=O)Cc3ccccc3)cc2)CC1,n,n,n,-4.7,n,n
O=C(Nc1nnc(-c2ccc3c(c2)OCCO3)o1)c1ccc(Cc2ccccc2)cc1,n,x,n,n,n,n
COc1nc(C)ccc1-c1noc(-c2ccco2)n1,n,n,n,-1.3,n,n
COCCCNCC(=O)Nc1ccc(OC(F)(F)F)cc1,n,x,42,n,x,x
CCN(C(=O)c1coc(=O)c2ccccc12)c1cc(OC)ccc1OC,n,n,38,n,n,n
O=C(O)COc1ccc2c3c(c(=O)oc2c1)CCC3,n,n,n,x,n,n
COc1ccc(N2C(=O)CSC2c2ccc3c(c2)OCO3)cc1 (stereo not drawn),n,n,n,n,n,n
Cc1sc(NC(=O)c2ccccc2)c(C(=O)NCCN(C)C)c1C,n,n,n,x,n,n
Cc1ccc(N=c2oc3cc(O)ccc3cc2C(N)=O)cc1,30,n,58,n,n,n
COC(=O)C1=C(C(=O)OC)[C@@H]2N(Cc3ccccc3)c3ccccc3[C@@]23C[C@@H](C(=O)OC)N(C(=O)c2cc(C)oc2C)C3=N1,x,-3,x,x,x,n
Cc1ccc(-c2nnn(CC(=O)N(c3ccccc3F)C(C(=O)NCC3CCCO3)c3c[nH]c4ccccc34)n2)cc1 (stereo not drawn),n,-7.07,n,x,n,n
O=C(NCc1ccc2c(c1)OCO2)C1CCN(c2ncccn2)CC1,n,n,n,n,n,n
O=C(O)c1cnc(-c2ccccc2)nc1Sc1ccccc1Cl,n,-6.36,n,x,n,n
Cc1[nH]c2ccccc2c1/C=C(\C#N)S(=O)(=O)c1ccccc1,n,n,n,x,n,n
Cn1c(N)cc(=O)n(Cc2ccccc2)c1=O,x,n,x,x,x,n
SMILES,PostGolgi yeast,Cav3 T inh,PostGolgi ctrl,D1 mod,PLAP act,hDAT+cocaine
CCOC(=O)CCSc1nc(C)c2cc(C)ccc2n1,n,n,n,x,n,n
COc1ccccc1N1CCN(C(c2ccc(Cl)cc2)c2nnnn2C(C)(C)C)CC1 (stereo not drawn),n,n,44.1,n,n,n
CCOC(=O)c1ncn2c1C(=O)OC2(C)C,n,n,n,n,n,n
C[C@H]1CC[C@H]2C(=O)N[C@H](Cc3ccccc3)C(=O)N2[C@@H]1c1ccccc1,x,n,x,x,x,n
COc1ccc(-n2c(Cc3cccn3C)nnc2SCC(=O)Nc2ccccc2C)cc1,n,-6.4,n,n,n,n
COc1ccc(C(=O)/C(=C/c2cccs2)c2nc3ccccc3o2)cc1,n,n,37.5,x,n,n
CCOc1ccc(-n2c(SCc3nc(-c4ccc(C)cc4)no3)nnc2-c2ccncc2)cc1,n,-4.3,n,x,n,n
CCOc1ccc(C(CCc2ccccc2)NC(=O)c2ccccc2)cc1OCC (stereo not drawn),n,-5.1,n,x,n,n
Cc1cc(=O)c(C(=O)O)cn1Nc1ccc(Cl)cc1,n,n,n,x,n,n
Cc1ccc(SCCNC(=O)c2ccc(C)c(S(=O)(=O)Nc3cccc(C)c3)c2)cc1,n,-4.6,n,x,n,n
Cc1cc(NCCN2CCOCC2)n2nc(C)c(-c3ccccc3)c2n1,n,n,n,n,n,n
C/C(N)=C(/C#N)C(=O)CSc1nnc(COc2cc(C)ccc2C)o1,n,n,n,x,n,n
FC(F)(F)c1cc(C(F)(F)F)c2ccc(Oc3ccccc3)nc2n1,n,-4.7,n,x,n,n
CCOC(=O)N1CCN(C(=O)Nc2ccc(Cl)cc2)CC1,n,n,36,n,n,n
COC(=O)c1cccc(N2C(=O)c3ccccc3S2(=O)=O)c1,n,n,n,n,n,n
CCn1c(CC(=O)Nc2cccc(OC)c2)nnc1SCC(=O)Nc1nccs1,n,-5,n,n,n,n
O=C(c1ccco1)N1N=C(c2cccs2)CC1c1ccc(F)cc1 (stereo not drawn),n,n,34.9,x,n,n
O=C(Nc1ccc(N2CCOCC2)cc1)C1CCCN(S(=O)(=O)c2cccc(C(F)(F)F)c2)C1 (stereo not drawn),n,n,n,n,n,n
O=C(C1CCCN(S(=O)(=O)c2cccc3cccnc23)C1)N1CCN(c2ccc(F)cc2)CC1 (stereo not drawn),n,n,n,-2.3,n,n
Cc1ccc(-c2n[nH]c3c2CCC3)cc1,n,n,n,x,n,n
O=C(Nc1ccccc1F)c1ccc2nc(N3C(=O)CCC3=O)sc2c1,n,x,44.0,x,n,n
CCCN(CCC)c1ncnc2nc[nH]c12,n,x,n,n,2.3,n
CC(C)Cn1c(-c2ccc(Cl)cc2)cnc1SCC(=O)N1CCOCC1,n,x,n,n,n,n
FC(F)(F)c1cc(-c2ccco2)nc(NCCc2ccccc2)n1,n,n,n,x,n,n
COc1c2occc2c(OC)c2c(=O)cc(C(F)(F)C(F)(F)F)oc12,n,n,n,n,n,n
CCC(C(=O)OC)n1cnc2c(cnn2-c2ccc(Cl)cc2)c1=O (stereo not drawn),n,n,41,x,n,n
CCCCC(CC)CN1C(=O)/C(=C/c2ccncc2)SC1=S (stereo not drawn),n,n,32,x,n,n
Cc1c(C(=O)NCCC2=CCCCC2)oc2ccc(S(=O)(=O)N3CCOCC3)cc12,n,-4.14,n,x,n,n
Cc1nnc(NC(=O)Cc2ccc(OCc3c(C)noc3C)cc2)s1,n,n,n,-3.1,n,n
c1ccc(-c2nc(NCC3CCCO3)c3oc4ccccc4c3n2)cc1 (stereo not drawn),n,n,53,x,n,n
